From the supplement of paper PMC10338343
± gives the standard deviation.

system: MILI (PIWIL2) piRISC loaded with L1MC piRNA (26 nt); test: pre-steady-state target cleavage rate (min^-1); guide: L1MC piRNA 5'p-UAACUAAAUACUAUGCAAGCUGUAGG; MIWI and MILI are mouse PIWI proteins and EfPiwi is from a freshwater sponge; tags in brackets are library labels; higher = faster piRNA-guided slicing of the target; details: auxiliary factor: 500 nM mouse GTSF1
How it was run: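 The pre-steady-state cleavage rate was calculated from a burst-and-steady-state fit. Data came from Cleave-'n-Seq, in which […] transcribed, DNA-blocked target RNA library was mixed with 1 nM active affinity-purified piRISC carrying one synthetic guide, with or without 500 nM GTSF1 partner protein, in HEPES–potassium acetate buffer at 33 °C for 0–8 or 0–960 min. Uncleaved targets were sequenced and normalised to depth and to weakly complementary targets, three trials were pooled, and k3 was capped at 0.0001 min^-1.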
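Note: 1 nM active piRISC with 0.1 nM target library at 33 °C single turnover.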

Sequence | pre-steady-state target cleavage rate
UCCUGGAACAGCUUGCAUAGAAUUUAGAAA | 0.0206 ± 0.0083
UCCUGGAACAGCUUGCAUAGAAUUUACAAA | 0.0177 ± 0.0082
UCCUGGUACAGCUUGCAUCAGUAUUUAGUUA | 0.0101 ± 0.0042
UCCUGGUACAGCUUGCUUAGAAUUUAGUUA | 0.181 ± 0.059
UCCUGGAACAGCUUGCAUAGAUAUUAGUAA | 0.0101 ± 0.0057
UCCUGGAUGAGCUUGCAAAGUAUUUACUUA | 0.046 ± 0.014
UCCUGGAUGUGCUUGCAUAGUAAUUUGUUA | 0.0141 ± 0.0071
UCCUGGAAGUCCUUGCAUAGUAUUUAGAAA | 0.151 ± 0.03
UCCUGGAUGUCGAACCAUUGUAUAUAGUUA | < 0.0001
UCCUGGAACACCUUGCAUAGUAUUUAGAAA | 0.146 ± 0.031
UCCUGGUACACCUUGGAUAGUAUUUAGUUA | 0.223 ± 0.069
UCCUGGAUCAGCUUGCAUAGUAUUUAGCUA | 0.00534 ± 0.0036
UCCUGGUACAGCUUGCAUAGAUUUUAGAAA | 0.00722 ± 0.0042
UCCUGGAUGUGCUAGCAUAGUAUUUAGAAA | 0.0422 ± 0.012
UCCUGGAUGAGCUUGCAUAGUAUAUUGUUA | 0.0743 ± 0.017
UCCUGCUACAGCUUGCAUAGAUUUUAGUUA | 0.0475 ± 0.0083

Sequence | pre-steady-state target cleavage rate
UCCUGGAUGUCCUUGGAUAGUAUUUAGAUA | 0.129 ± 0.035
UCCUCCUACAGCUUGCAUAGUAUUUACUAA | 0.114 ± 0.027
UCCUGGAUCAGCUUCCAUAGUUUUUAGUUA | 0.0089 ± 0.0041
UCCUGGUACAGCUUGCAUAGAAUUUAGUAA | 0.0567 ± 0.024
UCCUGCUACAGCAACCAUAGUAUUUAGUUA | 0.305 ± 0.04
UCCUGGAACAGCUUGCAUAGUAAAUAGUAA | 0.143 ± 0.035
UCCUGGAACAGCUUGCAUUGUAUUAAGUUA | 0.163 ± 0.026
UCCUGGUACAGCUUGCAUAGUAUGUAGUUA | 0.03 ± 0.011
UCCUGGAUGAGCUUGCAUAGUAUUUUGAUA | 0.0343 ± 0.014
UCCUCCUACAGCUUGCAUAGAAAUUAGUUA | 0.0406 ± 0.0085
UCCUGGUACAGCUUGCAUAGUAUAAAGAAA | 0.0207 ± 0.0082
UCCUCCUAGUGCUUGCAUAGUAUUUUCAAA | 0.0158 ± 0.0057
UCCUGGAUGUCCUUGCAUAGUAUAUAGUAA | 0.0276 ± 0.01
UCCUGGAUGUCCUUGCAUAGUUAAUAGUUA | 0.00959 ± 0.0043
UCCUGGAUCAGCUUGCAUAGUAUUAUCUUA | 0.0326 ± 0.0079
UCCUGGUACAGCUUGCAUAGUAUAUAGAAA | 0.0845 ± 0.028

same assay, conditions: auxiliary factor: none (no GTSF1)

Sequence | pre-steady-state target cleavage rate
UCCUGGAUGUCGAACGUUAGUAAUUUGUUA | < 0.0001
UCCUGGAUGUCGUUCCAAAGUAUUUAGUUA | < 0.0001
UCCUGGAUGUGCUUGCAUACAUAAAUCAAA [g12:g20:cont:t1A] | < 0.0001
UCCUGGAUGUGCUUGCAUAGAUAUUUAGUUA | 0.00495 ± 0.0023
UCCUGGAUCAGCUACCAUAGUAUUUUCAAA | < 0.0001
UCCUGGAUGUCGAACGUAUCUAUUUAGUCA | < 0.0001
UCCUGGAUGUCGAACCAUAGUAUUGAGUUA | < 0.0001
UCCUGGAUCAGCAACCAUAGUAUUUACAAA | < 0.0001
